# Data reported in PubChem BioAssay (EPA / NIEHS).
# Inconclusive results are not listed. More than one record can exist for a structure, and the calls need not agree. The source made the active and inactive calls. The calls were made as follows: active = hit-call score of the fitted dose curve at least 0.9, where 1 is the maximum; inconclusive = response in the unintended direction; inactive = score below 0.9.
# Tests used:
# [1] = tested on: chicken Androgen Receptor (AR), gene 422165; assay: ATG_chAR_XSP1: Attagene TRANS-FACTORIAL Multi-Species (XSP1) HepG2 Assay for chicken Androgen Receptor (AR) (AID 2283768)
# Procedure, shortened: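 HepG2 cells transiently transfected with multiplexed GAL4-UAS reporter units expressing chimeric chicken AR-Gal4; 3 nM 6-alpha-fluorotestosterone for partial AR stimulation; 24 h after dosing, reporter mRNA by RT-PCR and capillary electrophoresis, gain-of-signal versus DMSO.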
# [2] = molecular target: zebrafish Estrogen Receptor (ESR1), esr1 (gene 259252) (UniProt P57717); assay: ATG_zfER1_XSP1: Attagene TRANS-FACTORIAL Multi-Species (XSP1) HepG2 Assay for zebrafish Estrogen Receptor (ESR1) (AID 2283772)
# Procedure, shortened: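 HepG2 cells were transiently transfected with multiplexed GAL4-UAS reporter units driven by chimeric NR-GAL4 proteins, dosed for 24 h with 3 nM 6-alpha-fluorotestosterone present, and reporter mRNA quantified by RT-PCR and capillary electrophoresis versus DMSO.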
# [3] = tested on: zebrafish Estrogen Receptor (ESR2B), gene 317733; assay: ATG_zfER2b_XSP1: Attagene TRANS-FACTORIAL Multi-Species (XSP1) HepG2 Assay for zebrafish Estrogen Receptor (ESR2B) (AID 2283773)
# Procedure, shortened: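 HepG2 cells transiently transfected with multiple GAL4-UAS reporter units expressing chimeric zebrafish ER2b-Gal4; 24 h chemical exposure with 3 nM 6-alpha-fluorotestosterone present. Reporter mRNA measured by RT-PCR and capillary electrophoresis; gain of signal fitted versus DMSO.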
# [4] = ACEA_AR_agonist_AUC_viability: ACEA Biosciences xCELLigence Real-Time Cell Analysis on Androgen Receptor Agonism for Viability (AID 2283775);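 as to AC50: viability read 80 hours after compound addition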
# Procedure, shortened: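 Read-out is area under the impedance curve at 80 h post-dose in 22Rv1 cells, with DMSO as baseline and signal loss taken as reduced viability. Compounds ran in duplicate from 100 uM final.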
# [5] = ACEA_AR_antagonist_AUC_viability: ACEA Biosciences xCELLigence Real-Time Cell Analysis on Androgen Receptor Antagonism for Viability (AID 2283776);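 also: 22Rv1 human prostate cancer cells growing on impedance electrode plates; area under impedance growth curve at 80 h after dosing as viability; hits lower the growth signal relative to DMSO meaning cytotoxicity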
# Procedure, shortened: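 22Rv1 prostate cells, continuous dosing up to 100 uM final (0.5% DMSO max), duplicate plates. Growth measured by impedance; AUC at 80 h, loss of signal vs DMSO.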
# [6] = tested on: frog Estrogen Receptor (ESR1), gene 398734; assay: ATG_frER1_XSP1: Attagene TRANS-FACTORIAL Multi-Species (XSP1) HepG2 Assay for frog Estrogen Receptor (ESR1) (AID 2283777)
# Procedure, shortened: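 Read-out: fluorescent reporter mRNA via RT-PCR, HpaI digestion and capillary electrophoresis, after 24 h chemical exposure of transiently transfected human HepG2 cells expressing exogenous NR-Gal4 chimeras. DMSO served as baseline for positive-direction fitting.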
# [7] = tested on: zebrafish Estrogen Receptor (ESR2A), gene 317734; assay: ATG_zfER2a_XSP1: Attagene TRANS-FACTORIAL Multi-Species (XSP1) HepG2 Assay for zebrafish Estrogen Receptor (ESR2A) (AID 2283778)
# Procedure, shortened: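 HepG2 cells transiently transfected with multiplexed GAL4-UAS reporter units and chimeric NR-GAL4 receptors; 24 h compound exposure with 3 nM 6-alpha-fluorotestosterone present. Reporter mRNA quantified by RT-PCR and capillary electrophoresis, gain-of-signal fitted relative to DMSO.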
# [8] = molecular target: Estrogen receptor (Homo sapiens) (UniProt P03372); assay: ATG_hERa_XSP1: Attagene TRANS-FACTORIAL Multi-Species (XSP1) HepG2 Assay for human Estrogen Receptor (ESR1) (AID 2283780)
# Procedure, shortened: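 HepG2 cells transiently transfected with GAL4-UAS reporter units and chimeric NR-Gal4 constructs; 24 h after dosing, reporter mRNA quantified by RT-PCR and capillary electrophoresis. Medium contained 3 nM 6-alpha-fluorotestosterone; activity fitted as gain-of-signal versus DMSO.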
# [9] = tested on: turtle Estrogen Receptor (ESR1), gene 101933533; assay: ATG_trERa_XSP1: Attagene TRANS-FACTORIAL Multi-Species (XSP1) HepG2 Assay for turtle Estrogen Receptor (ESR1) (AID 2283781)
# Procedure, shortened: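 HepG2 cells transiently transfected with GAL4-UAS reporter units and chimeric NR-Gal4 constructs, dosed for 24 h with 3 nM 6-alpha-fluorotestosterone present. Reporter mRNA was quantified by RT-PCR, fluorescent labelling and capillary electrophoresis, with gain of signal fitted relative to DMSO.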
# [10] = ACEA_ER_AUC_viability: ACEA Biosciences xCELLigence Real-Time Cell Analysis on Estrogen Receptor Agonism for Viability (AID 2283782);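 also: continuous compound exposure with impedance area under curve over 80 h; hit means loss of impedance signal meaning reduced cell growth or viability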
# Procedure, shortened: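 T-47D human breast cells in phenol red-free RPMI1640 with 10% charcoal-stripped FBS were dosed with an 8-point 1:4 dilution series from 100 uM top final concentration, in duplicate. Impedance-based growth was followed for 80 h; AUC analysed versus DMSO.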
# [11] = STM_H9_NormalizedViability: Cytotoxicity Assessment at 120 hours in the Stemina devTOX quickPredict H9 human embryonic stem cell (hESC)-based Assay (AID 2283784)
# Procedure, shortened: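 Chemicals are tested blinded on H9 human embryonic stem cells in the pluripotent state, with medium exchanged daily. After background correction, fluorescence from CellTiter-Fluor is scaled against 0.1% DMSO wells, and decreases are scored.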
# [12] = molecular target: Estrogen receptor beta (Homo sapiens) (UniProt Q92731); assay: ATG_hERb_XSP1: Attagene TRANS-FACTORIAL Multi-Species (XSP1) HepG2 Assay for human Estrogen Receptor (ESR2) (AID 2283788)
# Procedure, shortened: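 Read-out: reporter mRNA induction by RT-PCR, HpaI digestion and capillary electrophoresis fluorescence, fitted in positive direction relative to DMSO baseline. Human liver HepG2 cells expressing ERβ-Gal4 fusion, dosed 24 h, medium containing 3 nM 6-alpha-fluorotestosterone.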
# [13] = molecular target: GAL4 Transcription Factor (Internal Marker), GAL4 (gene 855828) (UniProt P04386); assay: ATG_GAL4_XSP1: Attagene TRANS-FACTORIAL Multi-Species (XSP1) HepG2 Assay for GAL4 Transcription Factor (Internal Marker) (AID 2283789)
# Procedure, shortened: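 HepG2 cells transiently transfected with multiplexed GAL4-UAS reporter units were exposed for 24 h with 3 nM 6-alpha-fluorotestosterone present. Reporter mRNA was quantified by RT-PCR, FAM labelling, HpaI digestion and capillary electrophoresis; background-control readout, gain-of-signal versus DMSO.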
# [14] = ATG_M_06_XSP1: Attagene TRANS-FACTORIAL Multi-Species (XSP1) HepG2 Assay for M06 Transcription Factor (Internal Marker) (AID 2283790)
# Procedure, shortened: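 Transfected HepG2 multi-reporter system treated 24 h in the presence of 3 nM 6-alpha-fluorotestosterone. The M06 internal marker transcript was quantified by RT-PCR with capillary electrophoresis as a background control, and gain of signal was scored versus DMSO.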
# [15] = ATG_M_61_XSP1: Attagene TRANS-FACTORIAL Multi-Species (XSP1) HepG2 Assay for M61 Transcription Factor (Internal Marker) (AID 2283797)
# Procedure, shortened: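 HepG2 cells transiently transfected with multiplexed GAL4-driven reporter units, dosed 24 h with 3 nM 6-alpha-fluorotestosterone present. Reporter mRNA quantified by RT-PCR, 6-FAM labelling, HpaI digestion and capillary electrophoresis; internal-marker background control, gain of signal versus DMSO.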
# AR (gene 367) = AR (gene 367) (UniProt P10275); assay: ACEA_AR_agonist_80hr: ACEA Biosciences xCELLigence Real-Time Cell Analysis on Androgen Receptor Agonism for Proliferation (AID 2283783);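 also: hits increase impedance growth signal above DMSO baseline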
# Procedure, shortened: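 22Rv1 human prostate cancer cells were seeded after preconditioning in assay medium and monitored overnight, then dosed in an eight-point 1:4 dilution series from 100 uM (≤0.5% DMSO). Impedance-based growth was read at 80 h, gain-of-signal versus DMSO.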
# [16] = molecular target: human Androgen Receptor (AR), AR (gene 367) (UniProt P10275); assay: ATG_hAR_XSP1: Attagene TRANS-FACTORIAL Multi-Species (XSP1) HepG2 Assay for human Androgen Receptor (AR) (AID 2283785)
# Method: ATG_XSP1_multi-species_TRANS is a cell-based, multiplexed assay created by modifying the existing Attagene TRANS-FACTORIAL system to include a panel of nuclear receptors from some or all the following species: human (Homo sapiens), mouse (Mus musculus), frog (Xenopus laevis), zebrafish (Danio rerio), chicken (Gallus gallus), and turtle (Chrysemys picta). The ECOTOX-FACTORIAL format uses HepG2, a human liver cell line, with measurements taken at 24 hours after chemical dosing in a 24-well plate. Xsp1 included 3 nM 6-alpha-fluorotestosterone to partially stimulate the androgen receptor.ATG_hAR_XSP1 is one of 29 assay components measured or calculated from the ATG_XSP1_multi-species_TRANS assay. It is designed to make measurements of mRNA induction, a form of inducible reporter, as detected with fluorescence intensity signals by Reverse transcription polymerase chain reaction (RT-PCR) and Capillary electrophoresis technology.The assay endpoint ATG_hAR_XSP1 was analyzed in the positive analysis fitting direction relative to DMSO as the negative control and baseline of activity. […] Furthermore, this assay endpoint can be referred to as a primary readout, because this assay has produced multiple assay endpoints where this one serves a reporter gene function. […]
# [17] = tested on: zebrafish Androgen Receptor (AR), gene 100005148; assay: ATG_zfAR_XSP1: Attagene TRANS-FACTORIAL Multi-Species (XSP1) HepG2 Assay for zebrafish Androgen Receptor (AR) (AID 2283771)
# Procedure, shortened: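 HepG2 cells were transiently transfected with a zebrafish AR-GAL4 reporter system and partially stimulated with 3 nM 6-alpha-fluorotestosterone. Reporter mRNA was measured after 24 h dosing by RT-PCR with capillary electrophoresis, and gain-of-signal was fitted relative to DMSO.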
# [18] = tested on: turtle Androgen Receptor (AR), gene 101947425; assay: ATG_trAR_XSP1: Attagene TRANS-FACTORIAL Multi-Species (XSP1) HepG2 Assay for turtle Androgen Receptor (AR) (AID 2283786)
# Procedure, shortened: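 HepG2 cells transiently transfected with a turtle AR–GAL4 chimera and GAL4-UAS reporter, co-treated with 3 nM 6-alpha-fluorotestosterone for partial stimulation. Reporter mRNA is quantified at 24 h by RT-PCR and capillary electrophoresis, gain-of-signal versus DMSO.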
# Estrogen receptor beta (Homo sapiens), sequence (Q92731 whole entry, looked up, the tested form may be a part): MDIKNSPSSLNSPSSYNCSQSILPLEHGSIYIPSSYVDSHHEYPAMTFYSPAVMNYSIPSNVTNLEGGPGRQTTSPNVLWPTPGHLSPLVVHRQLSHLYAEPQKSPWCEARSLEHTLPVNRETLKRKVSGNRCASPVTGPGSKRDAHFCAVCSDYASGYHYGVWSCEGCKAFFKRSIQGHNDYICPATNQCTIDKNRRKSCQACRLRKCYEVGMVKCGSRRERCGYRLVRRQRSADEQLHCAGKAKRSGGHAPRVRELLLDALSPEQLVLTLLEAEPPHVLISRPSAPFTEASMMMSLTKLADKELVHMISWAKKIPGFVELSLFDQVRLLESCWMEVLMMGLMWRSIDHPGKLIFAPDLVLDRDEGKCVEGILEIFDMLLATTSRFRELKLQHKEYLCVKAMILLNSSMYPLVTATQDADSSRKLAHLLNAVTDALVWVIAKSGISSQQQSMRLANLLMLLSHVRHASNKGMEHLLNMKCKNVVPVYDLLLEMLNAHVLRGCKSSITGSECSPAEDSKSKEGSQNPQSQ
# zebrafish Estrogen Receptor (ESR1), esr1 (gene 259252), sequence (P57717 whole entry, looked up, the tested form may be a part): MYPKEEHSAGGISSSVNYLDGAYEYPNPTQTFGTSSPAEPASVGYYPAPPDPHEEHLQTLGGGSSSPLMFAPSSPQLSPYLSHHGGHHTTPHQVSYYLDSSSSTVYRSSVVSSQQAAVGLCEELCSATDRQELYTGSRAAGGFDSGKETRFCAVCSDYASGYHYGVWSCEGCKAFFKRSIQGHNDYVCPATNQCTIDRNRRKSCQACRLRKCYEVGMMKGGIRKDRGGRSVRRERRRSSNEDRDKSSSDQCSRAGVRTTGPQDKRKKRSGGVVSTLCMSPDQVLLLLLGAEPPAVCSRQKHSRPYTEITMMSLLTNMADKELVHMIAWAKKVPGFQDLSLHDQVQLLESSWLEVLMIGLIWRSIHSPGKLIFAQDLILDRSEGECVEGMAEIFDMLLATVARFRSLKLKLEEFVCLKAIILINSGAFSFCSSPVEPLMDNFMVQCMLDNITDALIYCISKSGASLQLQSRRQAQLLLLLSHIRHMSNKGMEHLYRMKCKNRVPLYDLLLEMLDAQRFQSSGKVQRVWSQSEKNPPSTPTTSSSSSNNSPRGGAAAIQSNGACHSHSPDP
# Estrogen receptor (Homo sapiens), sequence (P03372 whole entry, looked up, the tested form may be a part): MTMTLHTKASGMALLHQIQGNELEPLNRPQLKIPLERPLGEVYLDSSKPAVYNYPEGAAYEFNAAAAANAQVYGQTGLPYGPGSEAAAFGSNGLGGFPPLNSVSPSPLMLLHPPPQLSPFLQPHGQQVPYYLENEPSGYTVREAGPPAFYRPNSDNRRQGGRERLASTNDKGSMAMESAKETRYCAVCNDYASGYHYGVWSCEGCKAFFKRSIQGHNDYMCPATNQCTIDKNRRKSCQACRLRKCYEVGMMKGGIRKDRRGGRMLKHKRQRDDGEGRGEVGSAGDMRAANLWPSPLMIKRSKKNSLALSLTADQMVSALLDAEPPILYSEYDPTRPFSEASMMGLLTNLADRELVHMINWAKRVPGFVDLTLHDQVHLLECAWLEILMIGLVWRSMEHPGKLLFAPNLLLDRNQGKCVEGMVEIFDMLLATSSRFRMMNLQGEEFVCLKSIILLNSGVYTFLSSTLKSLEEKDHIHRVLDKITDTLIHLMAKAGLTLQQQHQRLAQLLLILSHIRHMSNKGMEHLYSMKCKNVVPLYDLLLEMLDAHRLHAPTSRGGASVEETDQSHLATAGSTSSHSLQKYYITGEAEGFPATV
# AR (gene 367), sequence (P10275 whole entry, looked up): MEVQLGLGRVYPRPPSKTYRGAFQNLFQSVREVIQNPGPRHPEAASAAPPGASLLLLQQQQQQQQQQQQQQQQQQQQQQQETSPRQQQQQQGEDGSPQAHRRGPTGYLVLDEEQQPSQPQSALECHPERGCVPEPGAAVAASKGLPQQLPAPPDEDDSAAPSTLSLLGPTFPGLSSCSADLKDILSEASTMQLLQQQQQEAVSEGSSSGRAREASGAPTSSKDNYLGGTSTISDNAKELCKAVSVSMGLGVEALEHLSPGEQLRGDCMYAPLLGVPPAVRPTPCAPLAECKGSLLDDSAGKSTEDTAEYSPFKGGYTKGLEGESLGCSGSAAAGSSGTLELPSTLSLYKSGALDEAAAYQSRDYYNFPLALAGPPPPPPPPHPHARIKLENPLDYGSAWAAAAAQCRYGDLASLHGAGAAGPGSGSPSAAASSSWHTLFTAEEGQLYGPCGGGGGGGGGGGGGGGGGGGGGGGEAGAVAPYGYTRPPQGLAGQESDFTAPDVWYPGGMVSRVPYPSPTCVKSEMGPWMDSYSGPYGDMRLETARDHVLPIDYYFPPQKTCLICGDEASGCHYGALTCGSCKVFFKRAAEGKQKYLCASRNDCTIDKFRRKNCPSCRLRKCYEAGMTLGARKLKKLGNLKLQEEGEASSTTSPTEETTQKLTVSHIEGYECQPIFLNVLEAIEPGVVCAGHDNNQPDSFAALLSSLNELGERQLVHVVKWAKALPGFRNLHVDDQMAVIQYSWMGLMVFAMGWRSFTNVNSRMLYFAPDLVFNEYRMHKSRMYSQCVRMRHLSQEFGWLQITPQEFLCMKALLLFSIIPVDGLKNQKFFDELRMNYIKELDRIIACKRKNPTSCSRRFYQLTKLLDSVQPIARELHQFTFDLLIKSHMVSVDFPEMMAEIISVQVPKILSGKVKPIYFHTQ
# GAL4 Transcription Factor (Internal Marker), GAL4 (gene 855828), sequence (P04386 whole entry, looked up, the tested form may be a part): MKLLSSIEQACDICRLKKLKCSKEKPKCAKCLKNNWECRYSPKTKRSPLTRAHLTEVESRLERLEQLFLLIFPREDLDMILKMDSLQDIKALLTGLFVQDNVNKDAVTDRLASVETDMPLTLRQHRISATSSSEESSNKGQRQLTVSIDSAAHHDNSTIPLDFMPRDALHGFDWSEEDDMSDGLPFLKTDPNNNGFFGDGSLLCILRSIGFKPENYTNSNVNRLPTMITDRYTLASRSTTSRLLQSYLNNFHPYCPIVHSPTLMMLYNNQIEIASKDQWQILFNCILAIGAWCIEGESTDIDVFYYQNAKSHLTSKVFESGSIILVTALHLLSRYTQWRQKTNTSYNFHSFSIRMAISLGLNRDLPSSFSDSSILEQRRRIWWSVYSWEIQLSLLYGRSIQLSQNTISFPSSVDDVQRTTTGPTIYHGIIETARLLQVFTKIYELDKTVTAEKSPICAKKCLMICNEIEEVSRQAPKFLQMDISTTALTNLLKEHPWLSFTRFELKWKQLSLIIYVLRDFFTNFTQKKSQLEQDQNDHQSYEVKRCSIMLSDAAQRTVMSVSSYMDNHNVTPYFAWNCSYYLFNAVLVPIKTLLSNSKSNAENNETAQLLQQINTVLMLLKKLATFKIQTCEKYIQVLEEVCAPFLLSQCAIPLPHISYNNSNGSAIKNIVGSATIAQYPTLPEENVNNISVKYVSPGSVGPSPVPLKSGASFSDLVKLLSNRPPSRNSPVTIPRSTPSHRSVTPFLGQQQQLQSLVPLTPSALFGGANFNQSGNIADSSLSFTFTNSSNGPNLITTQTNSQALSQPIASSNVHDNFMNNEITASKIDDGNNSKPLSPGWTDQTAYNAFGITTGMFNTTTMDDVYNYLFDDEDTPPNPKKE
# human Androgen Receptor (AR), AR (gene 367), sequence (P10275 whole entry, looked up): as the sequence (P10275 whole entry, looked up) above
smiles,measurement,setting,value
COC(=O)N(OC)c1ccccc1COc1ccn(-c2ccc(Cl)cc2)n1,outcome,[1],inactive
same,outcome,[2],inactive
same,outcome,[3],inactive
same,AC50,[4],25.9 µM (active)
same,AC50,[5],26.8 µM (active)
same,outcome,[6],inactive
same,outcome,[7],inactive
same,outcome,[8],inactive
same,outcome,[9],inactive
same,AC50,[10],92.3 µM (active)
same,AC50,[11],500 nM (active)
same,outcome,[12],inactive
same,outcome,[13],inactive
same,outcome,[14],inactive
same,outcome,[15],inactive
CC(Oc1ccc(Cl)cc1Cl)C(=O)O (stereo not drawn),outcome,[4],inactive
same,outcome,[5],inactive
CCCCNC(=O)OCC#CI,outcome,[2],inactive
same,outcome,[3],inactive
same,AC50,[4],11.6 µM (active)
same,AC50,[5],13.9 µM (active)
same,outcome,[7],inactive
same,AC50,[10],5.58 µM (active)
same,outcome,[14],inactive
same,outcome,[15],inactive
CCCC1COC(Cn2cncn2)(c2ccc(Cl)cc2Cl)O1 (stereo not drawn),outcome,[2],inactive
same,AC50,[3],27.6 µM (active)
same,outcome,[4],inactive
same,AC50,[5],74.8 µM (active)
same,outcome,[6],inactive
same,outcome,[7],inactive
same,outcome,[8],inactive
same,outcome,[9],inactive
same,AC50,[10],92.1 µM (active)
same,outcome,AR (gene 367),inactive
same,AC50,[11],71200 nM (active)
CCOc1cc(Oc2ccc(C(F)(F)F)cc2Cl)ccc1[N+](=O)[O-],AC50,[4],22.8 µM (active)
same,AC50,[5],12.9 µM (active)
CO/C=C(/C(=O)OC)c1ccccc1Oc1cc(Oc2ccccc2C#N)ncn1,outcome,[1],inactive
same,AC50,[4],46.7 µM (active)
same,AC50,[5],45.3 µM (active)
same,outcome,[8],inactive
same,outcome,[9],inactive
same,outcome,AR (gene 367),inactive
same,outcome,[11],inactive
same,outcome,[16],inactive
same,outcome,[12],inactive
same,outcome,[13],inactive
same,outcome,[14],inactive
same,outcome,[15],inactive
CC(C)(C)c1ccc(CSc2cnn(C(C)(C)C)c(=O)c2Cl)cc1,outcome,[1],inactive
same,outcome,[17],inactive
same,outcome,[2],inactive
same,outcome,[3],inactive
same,AC50,[4],16 µM (active)
same,AC50,[5],26.9 µM (active)
same,outcome,[6],inactive
same,outcome,[7],inactive
same,outcome,[8],inactive
same,outcome,[9],inactive
same,AC50,[11],120 nM (active)
same,outcome,[18],inactive
same,outcome,[12],inactive
same,outcome,[14],inactive
same,outcome,[15],inactive
C=CCC1=C(C)C(OC(=O)C2C(C=C(C)C)C2(C)C)CC1=O (stereo not drawn),AC50,[4],52.5 µM (active)
same,AC50,[5],52.5 µM (active)
same,AC50,[10],87.8 µM (active) [middle of 5 runs]
same,outcome,[10],inactive
CS/C(C)=N/OC(=O)N(C)SN(C)C(=O)O/N=C(\C)SC,AC50,[4],79.6 µM (active)
same,AC50,[5],77.9 µM (active)
same,AC50,[10],24.8 µM (active)
same,outcome,AR (gene 367),inactive
